Assay results from PubChem BioAssay (NCI).
Compounds without any hit were thinned out: in the full panel of roughly 83,000, 20% have a hit.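 Treatment: one concentration, 48 hours, 96-well format. Scoring: percent growth, with anything below 10 considered active.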 A number with no mark means an inactive call. The source made the active and inactive calls.

System: OVCAR-8 ovarian
Assay: NCI-60 one-dose screen, 48 h (100 = growth as untreated, 0 = no growth, -100 = all killed)
Details: 10 µM

Row | Compound | growth
1 | COc1cc(/C=C/c2cc(/C=C/c3ccc(O)c(OC)c3)[nH]c(=O)n2)ccc1O | 58.7%
2 | O=C1CSC(=S)N1/N=C/c1ccc(Cl)s1 | 106%
3 | COc1ccc(-c2onc(N)c2-c2cc(OC)c3c(c2)OCO3)cc1 | 39.3%
4 | COc1cc(/C=C/c2cc(/C=C/c3ccc(O)c(OC)c3)n(C(=O)Nc3ccc(C)cc3)n2)ccc1O | -2.98% (active)
5 | COc1cc(NC(=O)Nc2cnc(Nc3ccc(N4CCOCC4)cc3)nc2Oc2cccc(OC)c2)cc(OC)c1 | -10.8% (active)
6 | CC(=O)N[C@H](C(=O)N[C@@H](CCCNC(=N)N)C(=O)N[C@@H](CCCCN)C(=O)N[C@@H](CCCNC(=N)N)C(=O)NC(C(=O)N[C@@H](CC(C)C)C(=O)N[C@@H](CCCNC(=N)N)C(=O)N[C@@]1(C)CCC/C=C\CCC[C@@](C)(C(=O)N[C@@H](CCCNC(=N)N)C(=O)N[C@@H](CCC(=O)O)C(=O)N[C@@H](CC(C)C)C(=O)N[C@H](C(=O)N[C@@H](CCC(=O)O)C(N)=O)C(C)C)NC(=O)[C@H](CCC(N)=O)NC(=O)[C@H](CC(C)C)NC(=O)[C@H](CC(C)C)NC1=O)[C@@H](C)O)C(C)C (stereo partly drawn) | 9.08% (active)
7 | Oc1ccc(/C=N/N=C2c3ccccc3-c3ccccc32)c(O)c1 | 84.5%
8 | C[C@@H](C[C@H](CCO)c1ccccc1)c1ccc2ccccc2c1 | -39% (active)

System: OVCAR-5 ovarian
Assay: as above
Details: 10 µM

Row | Compound | growth
9 | Oc1cccc(-c2nc3sccn3c2-c2ccncn2)c1 | 119%
10 | CCOC(=O)c1cc(C(=O)c2cc(OC)c(OC)c(OC)c2)n2ccc(-c3cc[n+](CC(=O)c4cc(OC)c(OC)c(OC)c4)cc3)cc12 | 92.5%
11 | C[C@H]1[C@H](OC(=O)CCC(=O)O)O[C@@H]2O[C@]3(C)CC[C@H]4[C@H](C)CC[C@@H]1[C@@]24OO3 | 44.3%
12 | COc1ccc(C(=O)N/N=C/c2cc(C(F)(F)F)ccc2Cl)cc1 | 95.5%
13 | COc1ccc(-c2cc(-c3ccc(Cl)cc3)nc(SCCCC(=O)NO)n2)cc1OC | 1.46% (active)
14 | CCC(=O)OC1CCC2C3CCC(=O)OC3C(C)(CCC(=O)O)CC12C (stereo not drawn) | 59%
15 | OCC1OC(n2ccc3c(NO)ncnc32)C(O)C1O (stereo not drawn) | -3.92% (active)
16 | CC(C)(C)c1ccc(S(=O)(=O)N[C@H]2CC[C@H]3[C@@H]4CCc5cc(O)c([N+](=O)[O-])cc5[C@H]4CC[C@]23C)cc1 | 95.9%
17 | COc1cc(-c2nn(-c3cccc(NC(=O)CCNc4ccc(N5CCOCC5)cc4)c3)cc2-c2ccncc2)ccc1Cl | 49%
18 | COc1cc(-c2nn(-c3cccc(NC(=O)CN4CCOCC4)c3)cc2-c2cccnc2)ccc1Cl | 108%
19 | O=C(CCCSc1nc(-c2ccccc2)cc(-c2ccc(Cl)cc2)n1)NO | 9.63% (active)
20 | CC(C)N(CCOc1cccc(-c2nc3sccn3c2-c2ccnc(S(C)(=O)=O)n2)c1)C(C)C | 115%
21 | O=C(CCC(C(=O)c1ccccc1)c1ccccc1)c1ccccc1 (stereo not drawn) | 88%
22 | COc1ccc(-c2csc(NC(=O)c3ccc(Cc4n[nH]c(=O)c5cccnc45)cc3)n2)cc1 | 95%
23 | COc1cc(-c2nn(-c3cccc(NC(=O)CCN4CCN(Cc5ccccc5)CC4)c3)cc2-c2ccncc2)ccc1Cl | 22.9%
24 | COc1cc2cc(Oc3ccc(NC(=O)c4cc(C(F)(F)F)cc(C(F)(F)F)c4)cc3)c(C)nc2cc1OC | 67.7%
25 | C[C@]12CCC3c4ccc(O)cc4C[C@@H](CCCCCCCCCS(=O)CCCC(F)(F)C(F)(F)F)C3C1CC[C@@H]2O (stereo partly drawn) | 84.5%
26 | Cc1cc(Cl)ccc1Nc1nc(C(F)(F)F)ccc1C(=O)N/N=C/c1cccc(O)c1 | 51.1%
27 | COc1cc(C(=O)/C=C/c2c[nH]c3ccccc23)cc(OC)c1OC | 55.7%
28 | CCOC(=O)CC(S(=O)(=O)c1ccccc1)S(=O)(=O)c1ccccc1 | 109%

Row | Compound | growth
29 | CCNCC(=O)Nc1ccc(C(=O)OCC)cc1 | 103%
30 | CCCc1cn(CC(=O)Nc2nc3ccccc3s2)nn1 | 98.6%
31 | COc1cc2cc(Oc3ccc(NC(=O)Nc4ccc(Cl)c(C(F)(F)F)c4)cc3)c(C)nc2cc1OC | 18%
32 | COc1cc(/C=C2\CCCC3=C2NC(N)=NC3c2cc(OC)c(OC)c(OC)c2)cc(OC)c1OC (stereo not drawn) | 6.85% (active)
33 | COc1ccc(-c2cc(-c3ccc(Cl)cc3)nc(SCCCCCCC(=O)NO)n2)cc1OC | 56.2%
34 | COc1cc2ncnc(NC3CCC(O)CC3)c2cc1OC (stereo not drawn) | 92.1%
35 | COc1cc(C)ccc1Oc1nc(Nc2ccc(N3CCOCC3)cc2)ncc1NC(=O)Nc1cc(C(F)(F)F)cc(C(F)(F)F)c1 | 106%
36 | CCC(C)[C@H](NC(C)=O)C(=O)N[C@@H](CCCNC(=N)N)C(=O)N[C@@H](CCCCN)C(=O)N[C@@H](CC1CCC(O)CC1)C(=O)NC(C(=O)N[C@@H](CCSC)C(=O)N[C@@H](CCCNC(=N)N)C(=O)N[C@@]1(C)CCC/C=C\CCC[C@@](C)(C(=O)NC(C(=O)N[C@@H](CCC(=O)O)C(=O)N[C@@H](CC(C)C)C(=O)N[C@H](C(=O)N[C@@H](CCC(=O)O)C(N)=O)C(C)C)[C@@H](C)O)NC(=O)[C@H](CCC(N)=O)NC(=O)[C@H](CC(C)C)NC(=O)[C@H](CC(C)C)NC1=O)[C@@H](C)O (stereo partly drawn) | 115%
37 | CN1C(=O)C2(Nc3cc(Cl)ccc3S2)c2cc(Cl)ccc21 (stereo not drawn) | 107%
38 | CC(=O)Nc1ccc2c(c1)C(=O)c1cccc(C(=O)O)c1-2 | 103%
39 | O=C(CNc1nnc(-c2cccnc2SCc2ccccc2)s1)Nc1nc(Cl)cc(Cl)n1 | 109%
40 | CCOC(=O)c1cc(C(=O)c2cc(OC)c(OC)c(OC)c2)n2nc(C)ccc12 | 64.9%
41 | COc1cc(/C=C/c2cc(/C=C/c3ccc(O)c(OC)c3)[nH]c(=O)n2)ccc1O | 102%
42 | O=C1CSC(=S)N1/N=C/c1ccc(Cl)s1 | 97.6%
43 | COc1ccc(-c2onc(N)c2-c2cc(OC)c3c(c2)OCO3)cc1 | 51.3%
44 | COc1cc(/C=C/c2cc(/C=C/c3ccc(O)c(OC)c3)n(C(=O)Nc3ccc(C)cc3)n2)ccc1O | 20.5%
45 | COc1cc(NC(=O)Nc2cnc(Nc3ccc(N4CCOCC4)cc3)nc2Oc2cccc(OC)c2)cc(OC)c1 | 96.5%
46 | CC(=O)N[C@H](C(=O)N[C@@H](CCCNC(=N)N)C(=O)N[C@@H](CCCCN)C(=O)N[C@@H](CCCNC(=N)N)C(=O)NC(C(=O)N[C@@H](CC(C)C)C(=O)N[C@@H](CCCNC(=N)N)C(=O)N[C@@]1(C)CCC/C=C\CCC[C@@](C)(C(=O)N[C@@H](CCCNC(=N)N)C(=O)N[C@@H](CCC(=O)O)C(=O)N[C@@H](CC(C)C)C(=O)N[C@H](C(=O)N[C@@H](CCC(=O)O)C(N)=O)C(C)C)NC(=O)[C@H](CCC(N)=O)NC(=O)[C@H](CC(C)C)NC(=O)[C@H](CC(C)C)NC1=O)[C@@H](C)O)C(C)C (stereo partly drawn) | 25.5%
47 | Oc1ccc(/C=N/N=C2c3ccccc3-c3ccccc32)c(O)c1 | 77.1%
48 | C[C@@H](C[C@H](CCO)c1ccccc1)c1ccc2ccccc2c1 | -69% (active)
